Screening results: PubChem BioAssay, National Center for Advancing Translational Sciences (NCATS)
Vif-A3F inh: Vif-A3F binding inhibition; Potency, µM (series often up to 46.1 µM), without a hit: at the top dose activity, negative = active; actives 0.2% (n = 390,000); AID 602313; HeLa A3F-eYFP + Vif (tagged APOBEC3F with the HIV-1 protein that degrades it), YFP fluorescence increase; also: potency is read from the fitted curve at half-maximal effect; % of control where 0% means no effect; nearly all actives have a fitted effect of over 65% in size
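Fluorescence increase (Ex 488/Em 500-530) after overnight compound treatment at 37 deg C flags inhibition of Vif-driven A3F-eYFP loss in stable HeLa A3F-eYFP/Vif cells seeded overnight beforehand.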
SW480 rerep: DNA re-replication induction in SW480 cells. Potency, µM (titrated, usually from 46.1 µM), without a hit: top-dose re-replication activation, hits mostly activators. SW480 DNA re-replication, Hoechst DNA content imaging, 48 h. AID 624297. actives 1.8% (n = 340,000); also: potency is read from the fitted curve at half-maximal effect; % of control where 0% means no effect; nearly all actives have a fitted effect of over 55% in size
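Compounds, transferred as 23 nL by pin tool, were incubated with cells for 48 hr; DNA content per nucleus was then quantified by Hoechst staining and fluorescence plate imaging.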
IL1B secr inh: blocks inflammasome-driven IL-1 beta release; actives 4.7% (n = 360,000); AID 743279; activity change, % at 57.5 µM; THP-1 LPS/ATP IL-1B secretion, AlphaLISA, 16 h; hits give low values; in the data active = activity change below about -50%; inconclusive = mostly about -30% to -49%; also: % is scaled to controls: 0 for no effect and ±100 for the full control effect
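THP-1 cells pretreated 1 hr with compounds (up to 57.5 uM final), then stimulated with LPS (250 ng/mL final) plus ATP (1.25 mM final); secreted IL-1B measured by AlphaLISA after 16 hr, decreased signal indicating inhibition.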
MCF10A rereplic: induces DNA re-replication in MCF 10a normal breast cells; MCF 10A DNA re-replication, Hoechst nuclear intensity, 48 h; Potency, µM (doses to about 46.1 µM), inactives show at the top dose activity, positive = re-replication, hits mostly activators; actives 2.9% (n = 350,000); AID 624296; also: potency is read from the fitted curve at half-maximal effect; % of control where 0% means no effect; nearly all actives have a fitted effect of over 50% in size
Giardia killer: kills Giardia lamblia; Giardia lamblia trophozoite viability; activity change, % at 7.66 µM, hits read low; actives 0.15% (n = 340,000); in the data active = activity change below about -80%; inconclusive = between about -30% and that limit;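 also: parasites exposed to compound for two days anaerobically before the ATP read; % is scaled to controls: 0 for no effect and ±100 for the full control effect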
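Anaerobic 48 hrs incubation at 37 deg C of 100 trophozoites/well with test compounds; ATPLite 1-Step luminescence, 15-30 min RT, reports cellular ATP as viability.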
Vif-A3G inh: inhibitors of Vif-APOBEC3G interaction | HeLa A3G-eYFP + Vif (tagged APOBEC3G with the HIV-1 protein that degrades it), YFP fluorescence, overnight | Potency, µM (highest dose often 46.1 µM), without a hit: at the top dose activity, negative = active, usual class: inhibitors | actives 0.076% (n = 410,000) | AID 602310; also: potency is read from the fitted curve at half-maximal effect; % is scaled to controls: 0 for no effect and ±100 for the full control effect; nearly all actives have a fitted effect of over 60% in size
Target sequence (Q9HC16 whole entry, looked up): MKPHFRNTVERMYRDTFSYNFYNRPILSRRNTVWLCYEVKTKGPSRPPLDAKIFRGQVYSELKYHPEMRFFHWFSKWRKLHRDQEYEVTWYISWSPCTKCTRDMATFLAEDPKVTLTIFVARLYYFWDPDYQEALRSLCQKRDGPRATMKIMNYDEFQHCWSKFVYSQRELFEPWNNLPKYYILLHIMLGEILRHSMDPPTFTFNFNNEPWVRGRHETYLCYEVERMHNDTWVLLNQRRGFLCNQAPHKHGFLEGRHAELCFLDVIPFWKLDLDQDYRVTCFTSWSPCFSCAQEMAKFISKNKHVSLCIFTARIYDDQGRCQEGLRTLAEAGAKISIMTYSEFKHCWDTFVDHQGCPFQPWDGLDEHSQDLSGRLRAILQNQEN
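Read-out is eYFP fluorescence (Ex 488/Em 500-530) from Vif-expressing HeLa A3G-eYFP cells; more signal means A3G escaped Vif-mediated degradation. Cells plated overnight, compound pinned in, incubated overnight at 37 deg C.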
* marks the source's active call; other numbers are inactive results; ? = inconclusive; . = no result given; ! = not confirmed by another sample. This is a sample that favours compounds with a hit; in the whole collection about 6.9% have one here. Unless noted, calls follow the shape of the dose curve; as a rule, active = well fitted curve in the direction sought with a large enough effect; inconclusive = small, poorly fitted or top-dose-only effect, or another doubt; inactive = no such curve, though single readings can be large; an effect the other way counts as inactive or inconclusive.

SMILES	Vif-A3F inh	SW480 rerep	IL1B secr inh	MCF10A rereplic	Giardia killer	Vif-A3G inh
O=C(Nc1ccc2c(c1)OCCO2)c1cccn(Cc2cccc([N+](=O)[O-])c2)c1=O	2%	.	.	.	.	2%
Cc1c(C=O)c2ccccc2n1Cc1ccccc1	-10%	1%	5	7%	-8	-7%
Cc1ccc(Cl)c(O)c1	.	5%	.	2%	.	.
Cc1nn(-c2ccccc2)c2c1C(c1ccc3c(c1)OCO3)SCC(=O)N2 (configuration not stated)	-6%	24%	-30	15µM*	5	0%
O=C(NCC1=C(c2ccc3ccccc3c2)C[C@@H]2CC[C@H]1N2Cc1ccco1)c1ccc([N+](=O)[O-])cc1	-1%	.	-71*	.	.	-5%
Cc1ccc(-n2c(/C=C/c3cc(Br)cs3)nc3ccccc3c2=O)cc1	8%	.	.	.	.	-14%
CC(C)COP(=O)(OCC(C)C)C(Nc1ccccc1)c1ccccc1 (configuration not stated)	18%	-75%	-58*	?	-4	-4%
COc1ccc(C)cc1NC(=O)c1c(C)nn(Cc2ccccc2)c1Cl	-9%	?	-98*	?	5	-2%
O=C(CCl)c1ccc(Oc2ccc(C(=O)CCl)cc2)cc1	.	18%	.	27µM*	.	.
COCCCNC(=O)c1c(NC(=O)c2ccccc2Cl)n(Cc2ccccc2)c2nc3ccccc3nc12	14%	10µM*	-4	?	-4	1%
Nc1nc(F)nc2c1ncn2[C@@H]1O[C@H](CO)[C@@H](O)[C@H]1O	1%	?	-74*	4.1µM*!	5	-10%
CCCCn1c(NC(=O)c2ccc(Br)o2)c(C(=O)OCC)c2nc3ccccc3nc21	?	16µM*!	-7	18µM*!	-5	?
C#CC(C)(O)CC (configuration not stated)	.	0%	.	11%	.	.
O=c1c2ccccc2nc(/C=C/c2ccc([N+](=O)[O-])o2)n1-c1ccc(O)cc1	?	4.6µM*	-88*	?	-85*	?
C[C@]12C=CC(=O)C=C1CC[C@@H]1[C@@H]2CC[C@@]2(C)[C@H]1CC[C@]2(C)O	.	0%	.	16%	.	.
COc1cc2c3cc1Oc1cc(ccc1O)C[C@@H]1c4c(cc(OC)c(O)c4Oc4cccc(c4)C[C@@H]3N(C)CC2)CC[N+]1(C)C	-1%	9%	1	-15%	-12	-2%
CCOC(=O)[C@]12Cc3ccccc3[C@H]1N(CCC(=O)OC)C(=O)c1cc(OC)ccc12	.	.	-118*	.	.	.
CCCCOCCCn1c(N)c(C(=O)OC(C)COC)c2nc3ccccc3nc21 (configuration not stated)	-9%	0%	?	1%	18	0%
C[N+]1(C)C2CC[C@H]1CC(OC(=O)[C@@H](CO)c1ccccc1)C2 (some centres not stated)	.	?	.	9%	.	.
CN1CCN(C(=O)COc2ccc(-c3nc4ccccc4s3)cc2)CC1	-6%	-6%	-60*	-3%	?	-2%
Cc1ccc(CN2CCSc3ccc(C(=O)N4CCC5(CC4)OCCO5)cc32)cc1	0%	-21%	?	6%	3	4%
CCOP(=O)(OCC)c1nc(-c2cccc3ccccc23)oc1NCc1ccccc1	-9%	?	-61*	?	-4	0%
CCCCn1c(O)c(C(CC)=NCCc2ccccc2)c(=O)[nH]c1=O	2%	0%	9	6%	11	-5%
NCCc1ccc(OCc2ccccc2)c(OCc2ccccc2)c1	-15%	?	-82*	?	-7	-13%
O=C(CO)C(O)C(O)C(O)CO (configuration not stated)	3%	?	-3	-9%	9	2%
Nc1c2c(nc3sc4c(c13)CCCCC4)CCCC2	-2%	-2%	-83*	?	22	2%
CCOC(=O)c1cc2cc(OC)ccc2n1C1CCN(Cc2ccccc2)CC1	.	.	29	.	.	.
